# NS1 inh: influenza NS1 inhibition | Potency, µM (doses to about 46.1 µM), for the others: at the highest dose activity, positive = more growth | actives 0.4% (n = 270,000) | AID 2326; calls by dose curve; further: potency means the concentration at half of the fitted maximal effect; actives are rising curves; nearly all actives have a fitted effect of over 50% in size
#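 In this qHTS, NS1 from influenza A is expressed in budding yeast, where it slows growth. Cells are switched from glucose to 2% galactose medium (pH 6.0, -URA), treated with compound, and growth recovery is read at OD600.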
# VACV mCherry inh: inhibitors of vaccinia virus infection (mCherry reporter signal) | Vaccinia virus mCherry reporter infection, fluorescence | Potency, µM (doses to about 36.5 µM), for inactives: at the highest dose activity change, negative = inhibition, hits mostly inhibitors | actives 0.63% (n = 310,000) | AID 720579; calls by dose curve; tested in A549 cells; further: potency means the concentration at half of the fitted maximal effect; on the % scale 0 is the no-effect control and ±100 the full control effect; nearly all actives have a fitted effect of over 35% in size
# Pf growth 96h: inhibits malaria parasite growth, 96 h. P. falciparum luciferase reporter growth, 96 h. Potency, µM (top dose mostly 28.7 µM), for inactives: at the highest dose activity change, negative = inhibition, actives largely listed as inhibitors. actives 6.9% (n = 320,000). AID 504834; further: potency means the concentration at half of the fitted maximal effect; on the % scale 0 is the no-effect control and ±100 the full control effect
#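 Erythrocytes infected with luciferase-expressing P. falciparum were dispensed at 2% hematocrit and 0.05% parasitemia (final), then incubated with compounds 96 hours at 37 C in 5% CO2. Luminescence after detection reagent addition reported growth.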
# Pf growth 48h: P. falciparum growth inhibition at 48 hours (one generation); P. falciparum luciferase growth in erythrocytes, 48 h; Potency, µM (doses to about 28.7 µM), inactives show at the highest dose activity change, negative = inhibition, most hits filed as inhibitors; actives 5.9% (n = 310,000); AID 504832; further: potency means the concentration at half of the fitted maximal effect; on the % scale 0 is the no-effect control and ±100 the full control effect
#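 Luciferase-expressing parasites in RBCs, 2% Hct / 0.1% parasitemia final; RPMI 1640 + 0.5% Albumax; 37 C, 5% CO2, one generation; luminescence read-out, lower signal = inhibition.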
# HCV inhibitor: HCV inhibition. actives 3.4% (n = 340,000). Huh7.5.1 HCVcc-Cre infection, luciferase reporter, 44 h. Potency, µM (doses to about 41.8 µM), without a hit: top-dose activity change, negative = inhibition, hits mostly inhibitors; further: potency means the concentration at half of the fitted maximal effect; on the % scale 0 is the no-effect control and ±100 the full control effect
#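 Seed cells (1,000/well) for 4 h; treat with compound and infect with HCVcc-Cre, moi about 0.5. Incubate 44 h, then detect luciferase activity.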
# Vaccinia Venus: inhibitors of vaccinia virus (Venus reporter); Vaccinia virus Venus reporter expression, fluorescence; Potency, µM (doses to about 36.5 µM), inactives show at the highest dose activity change, negative = inhibition, usual class: inhibitors; actives 0.46% (n = 330,000); calls by dose curve; tested in A549 cells; further: potency means the concentration at half of the fitted maximal effect; on the % scale 0 is the no-effect control and ±100 the full control effect; nearly all actives have a fitted effect of over 30% in size
# Flu NS1 inh: validation of influenza NS1 protein function inhibitors; shares compounds with NS1 inh; influenza NS1 function cell assay, 15-point titration; activity change, negative = inhibition, % at 32.9 µM; 1,400 tested, under 10 active; AID 492980; calls by dose curve; further: 0% is about no effect
# Flu PR8 replic: influenza NS1 inhibitors: inhibition of influenza A/PR/8/34 replication; actives 30% (n = 95); virus titer (log TCID50), log10 TCID50 at 5 µM; MDCK infected influenza A/PR/8/34, virus titer TCID50; stronger effect = lower value; shares compounds with NS1 inh; call rule not given here
# Active calls of the source: *; i = inactive; u = inconclusive; x = no result given; [ ] = dose if it differs, or a comment. Hits are enriched below; roughly 11% of the tested compounds scored in any of these assays. Unless noted, the call rests on the fitted dose curve; in most records, active means well fitted inhibition curve with a large enough effect; inconclusive means small, poorly fitted or top-dose-only effect, or another doubt; inactive means no such curve, though single readings can be large or run the other way.
SMILES,NS1 inh,VACV mCherry inh,Pf growth 96h,Pf growth 48h,HCV inhibitor,Vaccinia Venus,Flu NS1 inh,others
CCSc1nn(CC(=O)Nc2ccc(C(=O)OC)cc2)c(N)c1S(=O)(=O)c1ccc(C)cc1,x,-7%,x,x,x,-20%,x,
Cc1ccccc1NC(=O)C1CCCN(S(=O)(=O)c2cnc[nH]2)C1 (stereo unspecified),14µM*,3%,64%,1%,-11%,-5%,3,
O=c1cc(-c2ccc(O)c(-c3c(O)cc(O)c4c(=O)cc(-c5ccc(O)cc5)oc34)c2)oc2cc(O)cc(O)c12,10µM*,i,u,u,-9%,-19%,26,
O=C(CSc1nnc(SCc2cccc3ccccc23)s1)N/N=C/c1c[nH]c2ccccc12,14%,u,-21%,2%,u,u,x,
O=C1N/C(=N/N=C/c2ccccc2)SC1(c1ccccc1)c1ccccc1,14µM*,-14%,20%,x,-8%,-8%,2,
Cc1nc2ccc(C(=O)N/N=C/c3cc([N+](=O)[O-])ccc3O)cc2[nH]1,x,x,-23%,20%[5.75 µM],3%,x,x,
O=C(/C(=N/N=C/c1ccc(O)c(O)c1O)c1ccccc1)c1ccccc1,3.2µM*,-22%,u,10µM*,u,-27%,u,
COc1ccc(C=Nc2c(O)ccc3ccccc23)cc1OC,-1%,x,x,x,x,x,x,
CCCCOc1cccc(C(=O)Nc2ccc(S(=O)(=O)Nc3nnc(CC)s3)cc2)c1,8.9µM*,x,u,-1%,14%,x,11,
Nc1cc(Cl)ccc1N1CCCCC1,2%,-2%,1%,13%,15%,-4%,x,
COc1ccc2c(c1)c(C(=O)O)c(C)n2CCc1ccc(OC)c(OC)c1,6.3µM*,-23%,6%,u,5%,-10%,6,
COCc1cccc(-c2csc(C(C)(O)c3cccc(OC)c3)n2)c1 (stereo unspecified),x,i,x,x,x,-8%,x,
O=C(COc1ccc(Cl)cc1Cl)NC(=S)N1CCCc2ccccc21,10µM*,-10%,-5%,x,-15%,-20%,u,
Nc1cc(N)nc(SCC(=O)Nc2ccc3c(c2)OCCCO3)n1,1.8µM*,x,x,42%,20%,x,8,
O=[N+]([O-])c1cccc(S(=O)(=O)Nc2ccc(-c3ccc(N4CCOCC4)nn3)cc2)c1,x,i,0%,u,14%,-14%,x,
O=C(CSc1nc2ccccc2c2nc3ccccc3n12)NCc1ccco1,2.8µM*,-10%,7%,9.3µM*,u,-11%,33,
O=C(Nc1ccc(S(=O)(=O)Nc2nccs2)cc1)c1cc(-c2ccccc2)nc2ccccc12,11µM*,-12%,u,-2%,5%,-3%,1,
Cc1ccc(CC(=O)NCc2cccnc2)cc1,x,x,4%,12%,x,x,x,
Cc1ccccc1Nc1nnc(C)c(=O)n1N,1.8µM*,-13%,u,0%,-15%,-5%,2,
O=C(/C=C1\NC2(CCCC2)Cc2ccccc21)C(=O)N/N=C/c1ccc(O)c(O)c1,18µM*,u,u,u,u,-22%,-17,
CC(C)C[C@H]1C(=O)N2CCCC2[C@]2(O)O[C@](NC(=O)[C@@H]3C=C4c5cccc6[nH]c(Br)c(c56)C[C@H]4N(C)C3)(C(C)C)C(=O)N12 (stereo partly specified),5.6µM*,x,u,3.4µM*,x,x,u,
Cn1c(=O)c2c(nc(CN3CCN(c4ccccc4)CC3)n2CCCc2ccccc2)n(C)c1=O,-88%,-12%,x,x,18%,-9%,x,
Cc1ccc(NC(=O)Nc2ccccc2C(N)=O)cc1,-3%,i,37%,50%,-6%,-16%,x,
CCN(CC)C(=O)CSc1nc2cc3c(cc2c(=O)n1CCCCCC(=O)NCCc1ccc(OC)c(OC)c1)OCO3,x,-18%,x,x,x,-14%,x,
CCOCCCNS(=O)(=O)c1ccc(NC(=O)Cc2c(F)cccc2Cl)cc1,u,-3%,1%,u,-10%,-7%,-14,Flu PR8 replic=8.3
SMILES,NS1 inh,VACV mCherry inh,Pf growth 96h,Pf growth 48h,HCV inhibitor,Vaccinia Venus,Flu NS1 inh,others
C/C(CCc1ccccc1)=N\NC(=O)CCc1ccccc1,9%,-14%,38%,26%,11%,-1%,x,
O=[N+]([O-])c1ccccc1S(=O)(=O)Nc1cccc(-c2ccc3nncn3n2)c1,x,i,-24%,9%,5%,-5%,x,
CN(C)c1ccc(C(=O)N2CCCC(CCC(=O)N3CCN(c4ccccn4)CC3)C2)cc1 (stereo unspecified),-1%,i,u,u,u,-12%,x,
CCOc1ccc(N2C(=O)/C(=C\c3ccccc3OC)S(=O)(=O)C2c2cccc([N+](=O)[O-])c2)cc1 (stereo unspecified),11µM*,x,u,-1%,-13%,x,-34,
Cc1c(NC(=O)OCCNC(=O)COc2ccc(Cl)cc2Cl)sc(=S)n1C,u,-11%,u,-16%,u,-24%,15,
O=C(NN=C1CCCC1)c1ccccc1[N+](=O)[O-],u,i,u,-11%,14%,3%,11,
Cc1c(C)c2c(OCC(=O)NCc3cccnc3)cc3c(c2oc1=O)CCC(C)(C)O3,5%,-17%,u,-8%,-2%,-9%,x,
Cc1cc2cc(CN(Cc3ccc4c(c3)OCO4)C(=O)c3ccco3)c(=O)[nH]c2cc1C,u,x,u,u,-69%,-14%,11,
Cc1cc2ccccc2n1CCNC(=O)c1ccc(S(=O)(=O)N2CCCCC2)cc1,11µM*,u,1.7µM*,2.1µM*,-6%,-6%,0,
CCN(CC)CCCN=Cc1c(O)n(CCc2ccc(F)cc2)c(=O)[nH]c1=O,u,x,-16%,-10%,5%,-15%,-10,
Cc1cc(NC(=O)c2cccc(S(=O)(=O)N(C)C)c2)n(-c2ccccn2)n1,13µM*,x,4.7µM*,x,u,x,-15,
CC(=O)c1c(O)c(C)c(O)c2c1OC1=CC(=O)C(C(C)=O)C(=O)C12C (stereo unspecified),x,-24%,x,x,x,-3%,x,

# Screens deposited in PubChem by National Center for Advancing Translational Sciences (NCATS).
